Assay outcomes (PubChem)
Lmaj promast: Leishmania major promastigote growth inhibition; inhibition, % at 10 µM; AID 1063; 200,000 compounds, 9% hits; Leishmania major promastigotes, resazurin fluorescence viability; in the data active means inhibition above about 50%;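 further: promastigotes grown with compound for 44 hours at 28 °C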
Autophagy mod: modulators of autophagy | MEF GFP-LC3 puncta imaging; test concentration mostly 10 µM | calls only at 10 µM (by protocol) | 190,000 compounds, 0.98% hits | AID 463193;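 active means percentage of spot-positive cells more than 3 SD above its plate mean, without a fluorescence outlier flag or 80% toxicity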;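 further: spot-positive cell cutoff set from DMSO-treated cells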
Insulin prom up: MIN6 insulin promoter up-regulation; MIN6 insulin promoter-GFP reporter, high-content imaging; active compounds read high; z-score at 5 µM; 190,000 compounds, 0.3% hits; AID 1625;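 active means z-score above 3 at 5 µM with at least 500 cells counted in the well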
WT yeast gro inh: growth inhibition of WT yeast, mitochondrial fusion screen. mitochondrial fusion phenotypic screen, WT strain. inhibition, % at 10 µM. AID 1362. 190,000 compounds, 2.1% hits; in the data active means inhibition above about 58%; tested in S. cerevisiae
INS promoter inh: TRM-6 insulin promoter activity inhibition; TRM-6 cells (human fetal islet line), insulin promoter-eGFP reporter, imaging; reporter expression induced with tamoxifen; inhibition, % at 2 µM; 130,000 compounds, 0.9% hits;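 active means inhibition above the mean plus 3 SD, with well images judged a real hit on visual review, cut at about 60% in these data, passing the limit was not always enough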
Active calls of the source: *; i = inactive; u = inconclusive; x = no result given; + = active, no number. A selection: hits, their analogues and other compounds. The true share with any hit is near 11%.

SMILES | Lmaj promast | Autophagy mod | Insulin prom up | WT yeast gro inh | INS promoter inh
CC(C)(C)n1nnnc1C(c1cccnc1)N1CCN(c2cccc(C(F)(F)F)c2)CC1 (configuration not stated) | 95* | i | -1 | -22 | -79
O=C(Nc1ccon1)c1cc2ccccc2oc1=O | -4 | i | 0 | 0 | -14
COc1ccc(S(=O)(=O)N2CCCCC2)cc1 | -6 | i | 0.03 | -9 | 35
C=C(C)CC1(NC(C)c2ccccc2)CCCCC1 (configuration not stated) | 0 | i | 0.11 | 12 | -7
CCn1nc(C(=O)Nc2ccc3nc(C)sc3c2)c2ccccc2c1=O | 63* | i | 0.31 | 21 | 32
Cc1cc(C)n(-c2nc(NCCN(C)C)c3c4c(sc3n2)COC(C)(C)C4)n1 | x | x | -0.55 | x | x
COc1cc(/C(C#N)=C/c2ccccc2)c([N+](=O)[O-])cc1OC | 7 | i | x | 4 | 63
CCCOc1ccc(-c2nc(OCC)c3ccccc3n2)cc1 | -3 | i | x | 60* | 60
CCCS(=O)(=O)N1CCC(C(=O)N2CCCC2)CC1 | -3 | i | 0.48 | 14 | 21
CC1=CN2C(=NC(=O)CC2(C)C(=O)N(CC(=O)NC2CCCC2)c2ccccc2C)C=C1 (configuration not stated) | 1 | i | 0.94 | 5 | -431
Cc1[nH]c2ccccc2c1CCNC(=O)c1c(N)no[n+]1[O-] | 13 | i | -0.27 | -1 | -17
CN1CCN(C(=O)/C(=C/c2cccs2)NC(=O)c2ccco2)CC1 | -8 | i | 0.1 | 32 | x
COc1ccc(-n2nnnc2SCC(=O)c2cccc(OC)c2)cc1 | -5 | i | -0.16 | -2 | x
Cc1ccccc1C(=O)NC1CCN(Cc2ccccc2)CC1 | 85* | i | 1.1 | -11 | x
CCOC(=O)C1CCN(CC(=O)Nc2c(C(=O)OC)[nH]c3cccc(Cl)c23)CC1 | -3 | i | 0.2 | 12 | -36
Cc1nc(/N=C(\N)N(C)C)[nH]c(=O)c1C | x | x | 0.06 | x | x
CC1CCCCN1C(=O)Cn1nnc(-c2cccnc2)n1 (configuration not stated) | -6 | i | 1.1 | -7 | -50
C=CCN1C(c2ccccc2)=CS/C1=C(/C#N)c1nnc(N2CCOCC2)n1-c1ccccc1 | 74* | i | 0.04 | -14 | u
Cc1ccc(N(CCC(=O)NC(C)(C)C)S(=O)(=O)c2ccc(C)cc2)cc1 | 0 | + | -0.19 | 17 | -40
Cc1ccc(NCc2n[nH]c(=S)n2-c2ccccc2)c(C)c1 | -3 | i | -0.03 | 13 | x
CSc1nnc(C)c(=O)n1COC(=O)c1cc(Cl)ccc1[N+](=O)[O-] | -5 | i | 1.7 | -17 | x
O=C(c1ccc(COc2ccccc2Br)o1)N1CCCCCC1 | -2 | i | 0.52 | 36 | 46
COc1cccc(CNc2ncn[nH]2)c1OCc1ccc(F)cc1 | 3 | i | 0.66 | -5 | x
CC1=Nc2ccccc2/C1=C\c1sc(Nc2ccc(C)cc2)nc1O | 73* | i | -0.47 | 61* | 3
Cc1ccc(C(C(=O)NCc2ccccc2)N(Cc2cccs2)C(=O)c2ccc3c(c2)OCCO3)cc1 (configuration not stated) | 4 | + | -1.2 | 69* | 12
SMILES | Lmaj promast | Autophagy mod | Insulin prom up | WT yeast gro inh | INS promoter inh
OCCNCC(O)Cn1c2ccccc2c2ccccc21 (configuration not stated) | 28 | + | 0.95 | -6 | -120
CC(CC(=O)Nc1ccc(Cl)c([N+](=O)[O-])c1)c1ccccc1 (configuration not stated) | 12 | i | -0.67 | 80* | -12
COc1cc(-c2nn3c(-c4ccccc4)nnc3s2)cc(OC)c1OC | 20 | + | -3.9 | 7 | x
Cc1ccc(C(=O)CC(=O)c2ccc(C(C)(C)C)cc2)cc1 | -4 | i | 0.15 | -1 | x
Cc1ccc(C(=O)COc2ccccc2C(=O)Nc2ccccc2)cc1 | 5 | i | -1.6 | -1 | x
CCc1oc2ccccc2c1C(=O)CCN1CCCCC1 | 74* | i | 0.08 | 12 | 25
CCOc1ccccc1OCCC(=O)Nc1ccc(F)c(Cl)c1 | 1 | i | -0.29 | -15 | 54
Cc1cc(C)c(S(=O)(=O)c2ccccc2C)c(Cl)n1 | 101* | i | x | 18 | -83
Clc1ccc(OCCCn2cncn2)cc1Cl | 100* | i | -0.24 | -9 | 7
O=C1CCCC2=C1C(c1ccccc1)C1C(=O)c3ccccc3C1=N2 (configuration not stated) | 62* | i | 0.55 | 10 | 25
O=S(=O)(c1ccccc1)N1CCC(N2CCCCCC2)CC1 | 2 | i | x | -3 | x
CCc1ccc(NC(=O)c2ccc(C3SCC(=O)N3CCc3ccccc3)cc2)cc1 (configuration not stated) | 93* | i | x | x | 7
Cc1ccc(Cn2c(CN3CCN(C(=O)c4ccco4)CC3)nc3c2c(=O)n(C)c(=O)n3C)cc1 | 78* | i | 0.36 | -1 | -55
CCOC(=O)C1CCC(CNCc2ccccc2C)CC1 (configuration not stated) | 95* | i | 0.73 | -22 | x
COC(=O)c1cc(OC)c(OC)cc1NC(=S)N1CCCCC1 | 89* | i | -0.6 | 8 | -11
NC(N)=N/N=C/c1ccc(Br)cc1 | 100* | i | -0.09 | 8 | -54
COCCn1c(SCC(=O)N2CCc3ccccc3C2)nc2cc(Cl)ccc2c1=O | 60* | i | 0.45 | 15 | 15
CC1CCCN(CCCOc2ccc(Br)cc2Cl)C1 (configuration not stated) | 89* | i | 0.21 | 18 | x
CC1CCCc2sc3nc(NCc4ccco4)n4ncnc4c3c21 (configuration not stated) | 7 | i | -3.5 | 79* | 7
COc1cccc(C(=O)N2CCN(C(=O)c3cccc(F)c3)CC2)c1 | -7 | i | x | -4 | -25
COC(=O)c1cc(OC)c(OC)cc1NC(=S)N1CCC(C(N)=O)CC1 | -6 | i | 0.73 | 1 | 42
CN(CCC#N)C(=S)Nc1ccc(Oc2ccccc2)cc1 | 14 | i | -0.12 | 5 | -30
Cc1cccc2cc(CN(Cc3ccc(F)cc3)Cc3nnnn3C3CCCC3)c(=O)[nH]c12 | 20 | i | -0.48 | 1 | -12
CCOc1ccc2nc(N3CCCC(C(=O)NCCCN4CCOCC4)C3)sc2c1 (configuration not stated) | -8 | + | -0.08 | 3 | x
O=C(NCCCOc1cccc(CN2CCCCC2)c1)c1ccc(Cl)c(Cl)c1 | 66* | i | -0.87 | -11 | x
CC1CCCC(N2CCN(C(=O)c3cccc(F)c3)CC2)C1 (configuration not stated) | 81* | i | x | -5 | u
N#Cc1ccc(-c2cn(-c3ccccc3)c3[n+]2CCCS3)cc1 | -6 | i | -0.56 | -6 | x
OCCCn1c(-c2ccccc2)csc1=Nc1ccccc1 | 13 | i | -0.58 | 12 | x
